According to the supplement of paper PMC7156485:

The molecules below were run on TDF (assay: cell number relative to DMSO (% of DMSO); higher = more cells (less growth inhibition / toxicity)). Conditions: concentration: 10 µM; 24 h.
Summary of the method: (§1)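 HCC1569 and TDF cells (800 per well, 384-well plates, RPMI with 10% FBS) were treated with compounds at 10 µM for 24 h at 37 °C, in triplicate. Cells were fixed in 3.7% formaldehyde and stained with a rabbit anti-H1.0 antibody, an AlexaFluor 647 secondary and DAPI; six fields per well were imaged at ×10. H1.0 nuclear intensity or cell number is expressed as percent of the plate DMSO control, taking the median of replicates. HCC1569 values were smoothed for positional effects.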
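Throughout, for H1.0 immunofluorescence intensity relative to DMSO: TDF is a line of transformed human dermal fibroblasts of mesenchymal origin.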
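Throughout, for cell number relative to DMSO: TDF denotes transformed human dermal fibroblasts of mesenchymal origin.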

Q: With `C/C(Nc1ccccc1)=C1\C(=O)NC(Cc2ccccc2)C1=O` (stereo not given) [(3E)-3-(1-anilinoethylidene)-5-benzyl-2,4-pyrrolidinedione] as the molecule, how does the cell number read?
A: Its cell number is 7.27.

Q: For `C=CCN1CC(C(=O)N(CCCN(C)C)C(=O)NCC)CC2c3cccc4[nH]cc(c34)CC21` (stereo not given) [Cabergoline], which cell number is on record?
A: The cell number was 102.

Q: Which cell number does the source give for `CCCC[N+]1(C)C2CC(OC(=O)C(CO)c3ccccc3)CC1C1OC12.[Br-]` (stereo not given) [Scopolamine N-butylbromide] here?
A: Its cell number is 111.

Q: How did the cell number turn out when `CCC(C)C(=O)OC1C(O)C2C(CN3CC(C)CCC3C2(C)O)C2CC34OC5(O)C(OC(=O)C(C)(O)C(C)O)CCC3(C)C5C(OC(C)=O)C(OC(C)=O)C4C21O` (stereo not given) [Protoveratrine B] was run?
A: Its cell number is 97.9.

Q: For `NCCc1c[nH]c2ccc(C(N)=O)cc12.O=C(O)C=CC(=O)O` [5-Carboxamidotryptamine maleate], which cell number is on record?
A: The cell number was 103.

Q: `CC=C(C)C(=O)OC1CCC2(C)C3CCC4C5(O)CC(O)C6(O)C(CN7CC(C)CCC7C6(C)O)C5(O)CC42OC13O` (stereo not given) [Cevadine] was tested. Which cell number did it give?
A: Its cell number is 99.4.

Q: How did the cell number turn out when `Br.COc1c2c(cc3c1OCO3)CCN(C)C2` [Hydrocotarnine HBr] was run?
A: Its cell number is 107.

Q: With `NC(CCP(=O)(O)O)C(=O)O` (racemic) as the molecule, how does the cell number read?
A: Its cell number is 101.

Q: For `CC(=CC=CC(C)C(=O)O)C1CNC(C(=O)O)C1CC(=O)O` (stereo not given) [Domoic acid], which cell number is on record?
A: Its cell number is 109.

Q: How did the cell number turn out when `CCCCCCCCCCCCCCCCOCC(COP(=O)([O-])OCC[N+](C)(C)C)OC(C)=O` (stereo not drawn) [Enantio-PAF C16] was run?
A: Its cell number is 106.

Q: With `Ic1ccccc1CNC1C2CCN(CC2)C1C(c1ccccc1)c1ccccc1.O=C(O)C(=O)O` [L-703,606 oxalate] as the molecule, how does the cell number read?
A: Its cell number is 91.8.

Q: For `C[N+]1(C)C2CCC1CC(OC(=O)C(CO)c1ccccc1)C2.O=[N+]([O-])[O-]` (stereo not given) [Atropine methyl nitrate], which cell number is on record?
A: Its cell number is 113.

Q: How did the cell number turn out when `CC(CCc1ccccc1)NC(C)C(O)c1ccc(O)cc1.Cl` (stereo not given) [Buphenine.HCl] was run?
A: Its cell number is 104.

Each molecule was assayed on TDF (assay: H1.0 immunofluorescence intensity relative to DMSO (% of DMSO); higher = stronger H1.0 induction, active = 120 or more). Conditions: concentration: 10 µM; 24 h.
Summary of the method: as §1

Q: How did the H1.0 immunofluorescence intensity turn out when `C=CCN1CCC23CCCCC2C1Cc1ccc(O)cc13.O=C(O)C(O)C(O)C(=O)O` (stereo not given) [Levallorphan tartrate] was run?
A: The H1.0 immunofluorescence intensity was 90.1 (inactive).

Q: `CN(C)C(=O)Oc1cccc([N+](C)(C)C)c1` [Neostigmine] was tested. Which H1.0 immunofluorescence intensity did it give?
A: Its H1.0 immunofluorescence intensity is 96.8 (inactive).

Q: Which H1.0 immunofluorescence intensity does the source give for `CC1C(=O)OC2CCN3CC=C(COC(=O)C(C)(O)C1(C)O)C23` (stereo not given) [Monocrotaline] here?
A: The H1.0 immunofluorescence intensity was 85.6 (inactive).

Q: Which H1.0 immunofluorescence intensity does the source give for `CC=C1CC(C)C(O)(CO)C(=O)OCC2=CCN3CCC(OC1=O)C23` (stereo not given) [Retrorsine] here?
A: The H1.0 immunofluorescence intensity was 93.8 (inactive).

Q: How did the H1.0 immunofluorescence intensity turn out when `N#CC(C#N)=Cc1cc(O)c(O)c(O)c1` [Tyrphostin 25] was run?
A: The H1.0 immunofluorescence intensity was 102 (inactive).

Q: How did the H1.0 immunofluorescence intensity turn out when `CC12CCC(O)CC1CCC1C2CCC2(C)C(c3ccc(=O)oc3)CCC12O` (stereo not given) [Bufalin] was run?
A: Its H1.0 immunofluorescence intensity is 114 (inactive).

Q: How did the H1.0 immunofluorescence intensity turn out when `c1cc2c(cc1C1OCC3C(c4ccc5c(c4)OCO5)OCC13)OCO2` (single isomer, unassigned; (-)) [(-)-Asarinin] was run?
A: Its H1.0 immunofluorescence intensity is 101 (inactive).

Q: Which H1.0 immunofluorescence intensity does the source give for `C[N+](C)(C)CC#CCN1CCCC1=O.[I-]` [Oxotremorine methiodide] here?
A: Its H1.0 immunofluorescence intensity is 100 (inactive).

Q: Which H1.0 immunofluorescence intensity does the source give for `O=C1NCN(c2ccccc2)C12CCN(CC1COc3ccccc3O1)CC2` (stereo not given) [Spiroxatrine] here?
A: Its H1.0 immunofluorescence intensity is 101 (inactive).

Q: For `Cc1ccccc1-n1c(Cn2cnc3c(N)ncnc32)nc2cccc(C)c2c1=O`, which H1.0 immunofluorescence intensity is on record?
A: The H1.0 immunofluorescence intensity was 91.9 (inactive).

Q: How did the H1.0 immunofluorescence intensity turn out when `COC1=CC(=O)OC(CCc2ccc3c(c2)OCO3)C1` (stereo not given) [Dihydromethysticin] was run?
A: Its H1.0 immunofluorescence intensity is 90.4 (inactive).

Q: Which H1.0 immunofluorescence intensity does the source give for `CN1C2CCC1CC(OC(=O)C(CO)c1ccccc1)C2` (stereo not given) [Hyoscyamine] here?
A: Its H1.0 immunofluorescence intensity is 97.8 (inactive).

Q: `CCCN(CCC)C1CCc2c(F)ccc(O)c2C1.Cl` (stereo not drawn) [R(+)-UH-301 hydrochloride] was tested. Which H1.0 immunofluorescence intensity did it give?
A: The H1.0 immunofluorescence intensity was 89.2 (inactive).

Q: For `CCC1=CC2CN3CCc4c([nH]c5ccccc45)C(C(=O)OC)(C2)C13` (stereo not given) [Catharanthine], which H1.0 immunofluorescence intensity is on record?
A: Its H1.0 immunofluorescence intensity is 102 (inactive).

Q: For `CCCN1CCc2cccc3c2C1Cc1ccc(O)c(O)c1-3.Cl` (stereo not drawn) [R(-)-Propylnorapomorphine hydrochloride], which H1.0 immunofluorescence intensity is on record?
A: Its H1.0 immunofluorescence intensity is 92.9 (inactive).

Q: For `Br.Br.CN(C)CCN(C)CCc1ccc(Cl)c(Cl)c1`, which H1.0 immunofluorescence intensity is on record?
A: Its H1.0 immunofluorescence intensity is 102 (inactive).

Q: How did the H1.0 immunofluorescence intensity turn out when `CC1(C(=O)O)C2CCC(O2)C1(C)C(=O)O` (stereo not given) [Cantharidic Acid] was run?
A: The H1.0 immunofluorescence intensity was 239 (active).

Q: With `O=c1[nH]c2ccccc2n1CCCN1CCC(n2c(=O)[nH]c3cc(Cl)ccc32)CC1` [Domperidone] as the molecule, how does the H1.0 immunofluorescence intensity read?
A: The H1.0 immunofluorescence intensity was 94.7 (inactive).

Q: How did the H1.0 immunofluorescence intensity turn out when `CCC(C(=O)O)C1OC(C(C)C(O)C(C)C(=O)C(CC)C2OC3(C=CC(O)C4(CCC(C)(C5CCC(O)(CC)C(C)O5)O4)O3)C(C)CC2C)C(C)CC1C` (stereo not given) [Narasin] was run?
A: Its H1.0 immunofluorescence intensity is 112 (inactive).

Q: Which H1.0 immunofluorescence intensity does the source give for `Cl.Oc1ccc2c3c1OC1c4[nH]c5ccccc5c4CC4(O)C(C2)N(CC2CC2)CCC314` (stereo not given) [Naltrindole.HCl] here?
A: Its H1.0 immunofluorescence intensity is 93.2 (inactive).

Q: With `NC(=NN=Cc1ccc(-c2cccc([N+](=O)[O-])c2)o1)N[N+](=O)[O-]` [ERK Inhibitor III] as the molecule, how does the H1.0 immunofluorescence intensity read?
A: The H1.0 immunofluorescence intensity was 95.3 (inactive).

Q: Which H1.0 immunofluorescence intensity does the source give for `C=C1CC2C(CCC3(C)C(=O)CCC23)C2(C)C=CC(=O)C=C12` (stereo not given) [Exemestane] here?
A: The H1.0 immunofluorescence intensity was 98.1 (inactive).

Q: `CC12NC(Cc3ccccc31)c1ccccc12.O=C(O)C=CC(=O)O` (single isomer, unassigned; (+)) [(+)-MK-801 hydrogen maleate] was tested. Which H1.0 immunofluorescence intensity did it give?
A: The H1.0 immunofluorescence intensity was 98.6 (inactive).

Q: For `NC(=S)NN=Cc1coc2ccccc2c1=O.[Cl][Cu][Cl]`, which H1.0 immunofluorescence intensity is on record?
A: The H1.0 immunofluorescence intensity was 105 (inactive).

Q: How did the H1.0 immunofluorescence intensity turn out when `C/C(Nc1ccccc1)=C1\C(=O)NC(Cc2ccccc2)C1=O` (stereo not given) [(3E)-3-(1-anilinoethylidene)-5-benzyl-2,4-pyrrolidinedione] was run?
A: Its H1.0 immunofluorescence intensity is 193 (active).

Q: How did the H1.0 immunofluorescence intensity turn out when `C=CCN1CC(C(=O)N(CCCN(C)C)C(=O)NCC)CC2c3cccc4[nH]cc(c34)CC21` (stereo not given) [Cabergoline] was run?
A: Its H1.0 immunofluorescence intensity is 96.1 (inactive).

Q: Which H1.0 immunofluorescence intensity does the source give for `CCCC[N+]1(C)C2CC(OC(=O)C(CO)c3ccccc3)CC1C1OC12.[Br-]` (stereo not given) [Scopolamine N-butylbromide] here?
A: The H1.0 immunofluorescence intensity was 93.6 (inactive).

Q: With `CCC(C)C(=O)OC1C(O)C2C(CN3CC(C)CCC3C2(C)O)C2CC34OC5(O)C(OC(=O)C(C)(O)C(C)O)CCC3(C)C5C(OC(C)=O)C(OC(C)=O)C4C21O` (stereo not given) [Protoveratrine B] as the molecule, how does the H1.0 immunofluorescence intensity read?
A: The H1.0 immunofluorescence intensity was 106 (inactive).

Q: With `NCCc1c[nH]c2ccc(C(N)=O)cc12.O=C(O)C=CC(=O)O` [5-Carboxamidotryptamine maleate] as the molecule, how does the H1.0 immunofluorescence intensity read?
A: Its H1.0 immunofluorescence intensity is 91.3 (inactive).

Q: How did the H1.0 immunofluorescence intensity turn out when `CC=C(C)C(=O)OC1CCC2(C)C3CCC4C5(O)CC(O)C6(O)C(CN7CC(C)CCC7C6(C)O)C5(O)CC42OC13O` (stereo not given) [Cevadine] was run?
A: Its H1.0 immunofluorescence intensity is 96.4 (inactive).

Q: `Br.COc1c2c(cc3c1OCO3)CCN(C)C2` [Hydrocotarnine HBr] was tested. Which H1.0 immunofluorescence intensity did it give?
A: Its H1.0 immunofluorescence intensity is 104 (inactive).

Q: How did the H1.0 immunofluorescence intensity turn out when `NC(CCP(=O)(O)O)C(=O)O` (racemic) was run?
A: Its H1.0 immunofluorescence intensity is 96.9 (inactive).

Q: For `CC(=CC=CC(C)C(=O)O)C1CNC(C(=O)O)C1CC(=O)O` (stereo not given) [Domoic acid], which H1.0 immunofluorescence intensity is on record?
A: The H1.0 immunofluorescence intensity was 93.6 (inactive).

Q: `CCCCCCCCCCCCCCCCOCC(COP(=O)([O-])OCC[N+](C)(C)C)OC(C)=O` (stereo not drawn) [Enantio-PAF C16] was tested. Which H1.0 immunofluorescence intensity did it give?
A: Its H1.0 immunofluorescence intensity is 93.7 (inactive).

Q: With `Ic1ccccc1CNC1C2CCN(CC2)C1C(c1ccccc1)c1ccccc1.O=C(O)C(=O)O` [L-703,606 oxalate] as the molecule, how does the H1.0 immunofluorescence intensity read?
A: Its H1.0 immunofluorescence intensity is 114 (inactive).

Q: `C[N+]1(C)C2CCC1CC(OC(=O)C(CO)c1ccccc1)C2.O=[N+]([O-])[O-]` (stereo not given) [Atropine methyl nitrate] was tested. Which H1.0 immunofluorescence intensity did it give?
A: Its H1.0 immunofluorescence intensity is 94.9 (inactive).

Q: With `CC(CCc1ccccc1)NC(C)C(O)c1ccc(O)cc1.Cl` (stereo not given) [Buphenine.HCl] as the molecule, how does the H1.0 immunofluorescence intensity read?
A: Its H1.0 immunofluorescence intensity is 90 (inactive).
